Measurements as given in PubChem BioAssay (NCATS).
Inconclusive results are not listed. Active and inactive are the calls of the source. The call rests on the fitted dose curve; in most records, active means well fitted inhibition curve with a large enough effect; inconclusive means small, poorly fitted or top-dose-only effect; inactive means flat fitted curve, though single readings scatter.

What was measured:
[1] = biological target: Luciferin 4-monooxygenase (Photinus pyralis) (UniProt P08659); assay: Biochemical firefly luciferase enzyme assay for NPC (AID 624030);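 further: purified P. pyralis luciferase at 10 nM with luciferin and ATP substrate; nearly all actives have a fitted effect of over 70% in size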
Outline: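 Purified P. pyralis luciferase at 10 nM in 50 mM Tris Acetate (final), luminescence read within 5 minutes of enzyme addition to compounds. Activity normalised to PTC124 versus DMSO; concentration-response curves classed by r2, magnitude and activity.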

CP215 = assay: qHTS profiling for inhibitors of Plasmodium falciparum proliferation (AID 504749); further: nearly all actives have a fitted effect of over 60% in size; conditions: P. falciparum in erythrocytes, SYBR Green DNA, 72 h; series mostly up to 28.7 µM
Outline: (§1)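 Each compound contacts P. falciparum-infected red blood cells for 72 h at 37 C; lysis buffer (Tris, EDTA, saponin, Triton X, SYBR Green I) is added and fluorescence measured next morning; values normalized to controls.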

CP260 = assay: as above; conditions: P. falciparum in erythrocytes, SYBR Green DNA, 72 h; series mostly up to 28.7 µM
Outline: as §1

CP266 = assay: as above; conditions: P. falciparum in erythrocytes, SYBR Green DNA, 72 h; series mostly up to 28.7 µM
Outline: as §1

CP268 = assay: as above; conditions: P. falciparum in erythrocytes, SYBR Green DNA, 72 h; series mostly up to 28.7 µM
Outline: as §1

CP291 = assay: as above; conditions: P. falciparum in erythrocytes, SYBR Green DNA, 72 h; series mostly up to 28.7 µM
Outline: as §1

CP297 = assay: as above; conditions: P. falciparum in erythrocytes, SYBR Green DNA, 72 h; series mostly up to 28.7 µM
Outline: as §1

CP305 = assay: as above; conditions: P. falciparum in erythrocytes, SYBR Green DNA, 72 h; series mostly up to 28.7 µM
Outline: as §1

CP335 = assay: as above; conditions: P. falciparum in erythrocytes, SYBR Green DNA, 72 h; series mostly up to 28.7 µM
Outline: as §1

DIV14 = assay: as above; conditions: P. falciparum in erythrocytes, SYBR Green DNA, 72 h; series mostly up to 28.7 µM
Outline: as §1

DIV17 = assay: as above; conditions: P. falciparum in erythrocytes, SYBR Green DNA, 72 h; series mostly up to 28.7 µM
Outline: as §1

FAB9 = assay: as above; conditions: P. falciparum in erythrocytes, SYBR Green DNA, 72 h; series mostly up to 28.7 µM
Outline: as §1

GB4 = assay: as above; conditions: P. falciparum in erythrocytes, SYBR Green DNA, 72 h; series mostly up to 28.7 µM
Outline: as §1

HB3 = assay: as above; conditions: P. falciparum in erythrocytes, SYBR Green DNA, 72 h; series mostly up to 28.7 µM
Outline: as §1

ICS = assay: as above; conditions: P. falciparum in erythrocytes, SYBR Green DNA, 72 h; series mostly up to 28.7 µM
Outline: as §1

JCK = assay: as above; conditions: P. falciparum in erythrocytes, SYBR Green DNA, 72 h; series mostly up to 28.7 µM
Outline: as §1

P93_24 = assay: as above; conditions: P. falciparum in erythrocytes, SYBR Green DNA, 72 h; series mostly up to 28.7 µM
Outline: as §1

PC26 = assay: as above; conditions: P. falciparum in erythrocytes, SYBR Green DNA, 72 h; series mostly up to 28.7 µM
Outline: as §1

PC49 = assay: as above; conditions: P. falciparum in erythrocytes, SYBR Green DNA, 72 h; series mostly up to 28.7 µM
Outline: as §1

TAB109 = assay: as above; conditions: P. falciparum in erythrocytes, SYBR Green DNA, 72 h; series mostly up to 28.7 µM
Outline: as §1

Measured: Potency

Sequence of Luciferin 4-monooxygenase (Photinus pyralis) (P08659 whole entry, looked up): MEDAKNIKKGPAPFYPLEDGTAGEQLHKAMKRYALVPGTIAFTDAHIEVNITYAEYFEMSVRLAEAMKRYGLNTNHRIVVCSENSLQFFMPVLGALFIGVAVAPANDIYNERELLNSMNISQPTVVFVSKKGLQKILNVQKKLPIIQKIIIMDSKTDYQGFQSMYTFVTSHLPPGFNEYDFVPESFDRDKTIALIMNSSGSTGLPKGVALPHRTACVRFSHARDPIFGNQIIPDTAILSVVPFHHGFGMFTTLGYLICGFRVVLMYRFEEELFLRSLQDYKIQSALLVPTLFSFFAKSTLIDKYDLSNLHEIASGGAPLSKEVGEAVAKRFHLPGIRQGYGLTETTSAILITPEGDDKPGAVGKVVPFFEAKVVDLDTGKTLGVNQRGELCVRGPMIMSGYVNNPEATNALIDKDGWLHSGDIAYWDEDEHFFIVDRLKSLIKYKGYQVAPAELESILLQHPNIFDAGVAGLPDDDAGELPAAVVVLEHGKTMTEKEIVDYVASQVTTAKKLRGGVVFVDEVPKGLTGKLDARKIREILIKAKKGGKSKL

NC[C@@H]1O[C@H](OC2[C@@H](CO)O[C@@H](OC3[C@H](O)[C@H](N)C[C@H](N)[C@H]3OC3O[C@H](CO)[C@@H](O)[C@H](O)[C@@H]3N)[C@H]2O)C(N)[C@H](O)[C@@H]1O (stereo not given in full)
inactive: [1] | CP215 | CP260 | CP266 | CP268 | CP291 | CP297 | CP305 | CP335 | DIV14 | DIV17 | FAB9 | GB4 | HB3 | ICS | JCK | P93_24 | PC26 | PC49 | TAB109

CNC1C(O)C(OC2C(NC(=O)C(O)CN)CC(N)C(OC3OC(CN)C(O)C(O)C3O)C2O)OCC1(C)O (stereo not given)
inactive: [1] | CP215 | CP260 | CP266 | CP268 | CP291 | CP297 | CP305 | DIV14 | DIV17 | FAB9 | GB4 | HB3 | JCK | P93_24 | PC26 | PC49 | TAB109

NC(=O)c1ncn(C2OC(CO)C(O)C2O)c1N (stereo not given)
inactive: [1] | CP215 | CP260 | CP266 | CP268 | CP291 | CP297 | CP305 | DIV14 | DIV17 | FAB9 | GB4 | HB3 | ICS | JCK | P93_24 | PC26 | PC49 | TAB109

O=C(O)c1ccc(N[C@@H]2OC[C@@H](O)[C@@H](O)[C@@H]2O)cc1
inactive: [1] | CP215 | CP260 | CP268 | CP291 | CP297 | CP305 | CP335 | DIV14 | DIV17 | FAB9 | GB4 | HB3 | ICS | JCK | P93_24 | PC26 | PC49 | TAB109

Cc1onc(-c2c(F)cccc2Cl)c1C(=O)NC1C(=O)N2C1SC(C)(C)C2C(=O)O (stereo not given)
inactive: [1] | CP215 | CP260 | CP266 | CP268 | CP291 | CP297 | CP305 | CP335 | DIV14 | DIV17 | FAB9 | GB4 | HB3 | ICS | JCK | P93_24 | PC26 | PC49 | TAB109

Nc1nc(F)nc2c1ncn2[C@@H]1O[C@H](CO)[C@@H](O)[C@H]1O
inactive: [1] | CP215 | CP260 | CP266 | CP268 | CP291 | CP297 | CP335 | DIV14 | DIV17 | FAB9 | GB4 | HB3 | ICS | JCK | P93_24 | PC26 | PC49 | TAB109
